The supplement of paper PMC13172266
Counter-ions that a name gives are not always drawn.

tested on: U2932 parental; assay: cell proliferation relative to vehicle (% of vehicle); higher = less growth inhibition; details: 50 nM; 72 h
Summary of the method: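 A library of 348 targeted inhibitors was screened against the ABC-DLBCL cell line U2932, using parental cells and two clones made resistant to an ETS-targeting agent through repeated exposure over almost a year. The cells were cultured at 37°C and 5% CO2 in medium containing 10% FBS and treated at 500 nM or 50 nM for 72 h, after which MTT was added for 4 h, stopped with 25% SDS, and absorbance was read on a Cytation 3. Proliferation is given as the percentage of proliferating cells relative to the vehicle, DMSO.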

SMILES | cell proliferation
O=C(O)C1(C(=O)O)CCC1.[NH2-].[NH2-].[Pt+2] [Carboplatin] | 104
C[C@]1(O)C[C@@H](c2nc(-c3ccc4ccc(-c5ccccc5)nc4c3)c3c(N)nccn32)C1 [OSI-906 (Linsitinib)] | 99.3
O=C(O)c1ccc(-c2c[nH]c3ncc(-c4ccccc4)cc23)cc1C1CCCC1 | 105
CN(C)CC[C@H](CSc1ccccc1)Nc1ccc(S(=O)(=O)NC(=O)c2ccc(N3CCN(Cc4ccccc4-c4ccc(Cl)cc4)CC3)cc2)cc1[N+](=O)[O-] | 92
O=C(O)c1ccc(Nc2ncc3c(n2)-c2ccc(Cl)cc2C(c2c(F)cccc2F)=NC3)cc1 | 99.6
CNC(=O)c1cccc(-c2ccc3c(N4CCOC[C@@H]4C)nc(N4CCOC[C@@H]4C)nc3n2)c1 | 91.7
C[C@]12CCC(=O)C=C1CC[C@@H]1[C@@H]2[C@@H](O)C[C@@]2(C)[C@H]1CC[C@]2(O)C(=O)CO [Hydrocortisone] | 96.1
Cc1cnc(-c2cnc(NCCNc3ccc(C#N)cn3)nc2-c2ccc(Cl)cc2Cl)[nH]1 | 99.8
CCOC(=O)C1=C(N)Oc2ccc(Br)cc2C1C(C#N)C(=O)OCC (centres undefined) | 98.4
CN(NC(=O)CC(=O)NN(C)C(=S)c1ccccc1)C(=S)c1ccccc1 [Elesclomol (STA-4783)] | 0.103
CCc1ccc(/C=C2/SC(=S)NC2=O)cc1 | 94.2
O=c1[nH]cc(F)c(=O)[nH]1 [Fluorouracil (5-Fluoracil, 5-FU)] | 102
C[C@@H](N)[C@H]1CC[C@H](C(=O)Nc2ccncc2)CC1 | 94.8
CN(C)Cc1c(C(=O)NCCOc2ccc(C(=O)NO)cc2)oc2ccccc12 | 81.5
C[C@@H](Oc1cc(-n2cnc3ccc(CN4CCN(C)CC4)cc32)sc1C(N)=O)c1ccccc1C(F)(F)F | 8
COc1ccc2c(Oc3ccc(NC(=O)c4c(C)n(CC(C)(C)O)n(-c5ccccc5)c4=O)nc3)ccnc2c1 | 103
COc1cc(CCc2cc(NC(=O)c3ccc(N4CC(C)NC(C)C4)cc3)n[nH]2)cc(OC)c1 (centres undefined) | 98.4
CO[C@H]1/C=C\C=C(/C)C(=O)NC2=CC(=O)C(NCCN(C)C)=C(C[C@@H](C)C[C@H](OC)[C@H](O)[C@@H](C)/C=C(\C)[C@@H]1OC(N)=O)C2=O [17-DMAG (Alvespimycin) HCl] | 67
Cc1c(NC(=O)OC[C@@H]2COCCN2)cn2ncnc(Nc3ccc4c(cnn4Cc4cccc(F)c4)c3)c12 | 97.2
C[C@@H]1CN(CC(=O)Nc2ccc3c(c2)Cc2cccc(-c4cc(=O)cc(N5CCOCC5)o4)c2S3)C[C@H](C)O1 | 105

SMILES | cell proliferation
Oc1ccc(Nc2nc(-c3ccc(Cl)cc3)cs2)cc1 | 97
C=CCn1c(=O)c2cnc(Nc3ccc(N4CCN(C)CC4)cc3)nc2n1-c1cccc(C(C)(C)O)n1 | 94.7
C=C1/C(=C\C=C2/CCC[C@]3(C)[C@@H]([C@H](C)/C=C/[C@H](C)C(C)C)CC[C@@H]23)C[C@@H](O)C[C@@H]1O [Doxercalciferol] | 105
Cn1nnc2c(C(N)=O)ncn2c1=O [Temozolomide] | 98.8
Nc1nc(N)c2nc(-c3cccc(O)c3)c(-c3cccc(O)c3)nc2n1 | 99
COc1cc2c(Oc3ccc4[nH]c(C)cc4c3F)ncnc2cc1OCCCN1CCCC1 [Cediranib (AZD2171)] | 96.7
Cc1[nH]c(/C=C2\C(=O)Nc3ccc(S(=O)(=O)Cc4c(Cl)cccc4Cl)cc32)c(C)c1C(=O)N1CCC[C@@H]1CN1CCCC1 | 102
C[C@@H]1CC(=O)c2c(ccc3c2C(=O)c2cccc(O)c2C3=O)C1 | 87.5
COC(=O)c1ccc([C@H]2c3[nH]c4ccccc4c3C[C@H](C(=O)OC)N2C(=O)CCl)cc1 | 100
COc1cc(Nc2c(C#N)cnc3cc(OCCCN4CCN(C)CC4)c(OC)cc23)c(Cl)cc1Cl [Bosutinib (SKI-606)] | 98.5
CN(C)c1nc(N(C)C)nc(N(C)C)n1 [Altretamine] | 97.7
COc1ccccc1OCC(O)CN1CCN(CC(=O)Nc2c(C)cccc2C)CC1 (centres undefined) [Ranolazine] | 106
O=c1c(O)c(-c2ccc(O)c(O)c2)oc2cc(O)cc(O)c12 [Quercetin] | 101
Cc1csc(-c2nnc(Nc3ccc(Oc4ncccc4-c4ccnc(N)n4)cc3)c3ccccc23)c1 | 66.9
CCCCc1nc2cc(/C=C/C(=O)NO)ccc2n1CCN(CC)CC [Pracinostat (SB939)] | 91.7
COc1ccc(C2=N[C@@H](c3ccc(Cl)cc3)[C@@H](c3ccc(Cl)cc3)N2C(=O)N2CCNC(=O)C2)c(OC(C)C)c1 [Nutlin-3] | 99.8
O=c1sn(-c2cccc3ccccc23)c(=O)n1Cc1ccccc1 [Tideglusib] | 89.3
CCc1cncnc1N1CCN(Cc2nc3ccc(C(F)(F)F)cc3[nH]2)CC1 | 88.9
CN[C@@H](C)C(=O)N[C@H](C(=O)N1CCC[C@H]1C(=O)Nc1snnc1-c1ccccc1)C1CCCCC1 | 95
